Measurements from the supplement of paper PMC8728848.
Many of the other results were omitted from the sample, so the strongest signals are more common in it than they were.

How the values were obtained:
Assay in all cases: glycan array binding signal (z-score within array); higher = stronger binding
Details in all cases: glycan notation: IUPAC condensed, linker removed
[1] = molecular target: GalNAc3S(b1-4)GlcNAc
Outline: (§1)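 The binding signal is a Z-score computed within each array. Data were drawn from 3228 arrays in the Consortium for Functional Glycomics database, restricted to those with a known protein sequence. Scores were averaged over arrays of the same protein sequence at different concentrations or buffers, and over linkers, and negative values can be taken as non-binding.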

[2] = molecular target: Glc(a1-4)Glc
Outline: as §1

[3] = molecular target: GlcA(b1-6)Gal
Outline: as §1

[4] = molecular target: GlcNAc(a1-4)Gal(b1-3)GlcNAc
Outline: as §1

[5] = molecular target: GlcNAc(a1-4)Gal(b1-4)GalNAc
Outline: as §1

[6] = molecular target: GlcNAc(a1-6)Gal(b1-4)GlcNAc
Outline: as §1

[7] = molecular target: GlcNAc(b1-2)Man(a1-3)[GlcNAc(b1-2)Man(a1-6)]Man(b1-4)GlcNAc(b1-4)GlcNAc
Outline: as §1

[8] = molecular target: GlcNAc(b1-3)Gal(b1-4)GlcNAc(b1-3)Gal(b1-4)GlcNAc(b1-2)Man(a1-3)[GlcNAc(b1-3)Gal(b1-4)GlcNAc(b1-3)Gal(b1-4)GlcNAc(b1-2)Man(a1-6)]Man(b1-4)GlcNAc(b1-4)GlcNAc
Outline: as §1

[9] = molecular target: GlcNAc(b1-3)Gal(b1-4)GlcNAc(b1-6)[GlcNAc(b1-3)Gal(b1-3)]GalNAc
Outline: as §1

[10] = molecular target: GlcNAc(b1-3)Gal(b1-4)GlcNAc(b1-6)[GlcNAc(b1-3)]Gal(b1-4)GlcNAc
Outline: as §1

[11] = molecular target: GlcNAc(b1-3)Man
Outline: as §1

[12] = molecular target: Kdn(a2-3)Gal(b1-3)GlcNAc
Outline: as §1

[13] = molecular target: Man(a1-3)[Man(a1-6)]Man(a1-6)[Man(a1-3)]Man
Outline: as §1

[14] = molecular target: Man(a1-3)[Man(a1-6)]Man(b1-4)GlcNAc(b1-4)GlcNAc
Outline: as §1

[15] = molecular target: Man(b1-4)GlcNAc
Outline: as §1

[16] = molecular target: Neu5Ac(a2-3)Gal
Outline: as §1

[17] = molecular target: Neu5Ac(a2-3)Gal(b1-3)GlcNAc6S
Outline: as §1

[18] = molecular target: Neu5Ac(a2-3)Gal(b1-4)GlcNAc(b1-2)Man
Outline: as §1

[19] = molecular target: Neu5Ac(a2-3)Gal(b1-4)GlcNAc(b1-3)Gal(b1-3)GlcNAc
Outline: as §1

[20] = molecular target: Neu5Ac(a2-3)Gal(b1-4)GlcNAc(b1-3)Gal(b1-4)GlcNAc(b1-2)Man(a1-3)[Neu5Ac(a2-3)Gal(b1-4)GlcNAc(b1-3)Gal(b1-4)GlcNAc(b1-2)Man(a1-6)]Man(b1-4)GlcNAc(b1-4)GlcNAc
Outline: as §1

[21] = molecular target: Neu5Ac(a2-3)Gal(b1-4)GlcNAc(b1-3)Gal(b1-4)GlcNAc(b1-3)Gal(b1-4)GlcNAc(b1-2)Man(a1-3)[Neu5Ac(a2-3)Gal(b1-4)GlcNAc(b1-3)Gal(b1-4)GlcNAc(b1-3)Gal(b1-4)GlcNAc(b1-2)Man(a1-6)]GalNAc
Outline: as §1

[22] = molecular target: Neu5Ac(a2-6)Gal(b1-4)Glc
Outline: as §1

[23] = molecular target: Neu5Ac(a2-6)Gal(b1-4)GlcNAc
Outline: as §1

[24] = molecular target: Neu5Ac(a2-6)Gal(b1-4)GlcNAc(b1-2)Man(a1-6)[Gal(b1-4)GlcNAc(b1-2)Man(a1-3)]Man(b1-4)GlcNAc(b1-4)GlcNAc
Outline: as §1

[25] = molecular target: Neu5Ac(a2-6)Gal(b1-4)GlcNAc(b1-3)Gal(b1-4)GlcNAc(b1-3)Gal(b1-4)GlcNAc(b1-2)Man(a1-3)[Neu5Ac(a2-6)Gal(b1-4)GlcNAc(b1-3)Gal(b1-4)GlcNAc(b1-3)Gal(b1-4)GlcNAc(b1-2)Man(a1-6)]GalNAc
Outline: as §1

[26] = molecular target: Neu5Gc(b2-6)Gal(b1-4)GlcNAc
Outline: as §1

B1: Pbx1CASH domain (Cryptococcus neoformans) (protein)
chain: MDETKPLWGNPRADGISLACKDSIVERNVVYDATDGAIVLFGSAGSTVKNNHVYARTRVILGGINLVDYEPWDGDYTNVKVHHNHLYALGRYFKVGIVIGPASWSDDTESVVHSASVTDNEFSGGYWGYGIVVASAKNFEVLRNKVIWDGEQGVARFSGVPGS
glycan array binding signal (z-score) [1]: -0.852 | glycan array binding signal (z-score) [2]: -0.667 | glycan array binding signal (z-score) [3]: -0.6 | glycan array binding signal (z-score) [4]: -0.187 | glycan array binding signal (z-score) [5]: 0.311 | glycan array binding signal (z-score) [6]: -0.894 | glycan array binding signal (z-score) [7]: 0.233 | glycan array binding signal (z-score) [8]: 4.67 | glycan array binding signal (z-score) [9]: 0.647 | glycan array binding signal (z-score) [10]: 1.15 | glycan array binding signal (z-score) [11]: 0.12 | glycan array binding signal (z-score) [12]: -0.869 | glycan array binding signal (z-score) [13]: -0.5 | glycan array binding signal (z-score) [14]: 0.022 | glycan array binding signal (z-score) [15]: -0.348 | glycan array binding signal (z-score) [16]: -0.64 | glycan array binding signal (z-score) [17]: 0.698 | glycan array binding signal (z-score) [18]: 2.55 | glycan array binding signal (z-score) [19]: -0.104 | glycan array binding signal (z-score) [20]: 2.42 | glycan array binding signal (z-score) [21]: 3.29 | glycan array binding signal (z-score) [22]: -0.412 | glycan array binding signal (z-score) [23]: -0.348 | glycan array binding signal (z-score) [24]: -0.843 | glycan array binding signal (z-score) [25]: 3.13 | glycan array binding signal (z-score) [26]: 2.35
